Hits are enriched below; roughly 0.55% of the tested compounds scored in any of these assays.
pAkt inh: inhibitors of Akt phosphorylation; Neuro2A IGF-stimulated pAkt S473 HTRF, 20 min; stronger effect = lower value; activity change, % for hits at 50 µM; 0.32% of 360,000 active; in the data active = activity change below about -80%; inconclusive = mostly about -51% to -80%; note: % is set by controls: 0 for no effect and ±100 for the full control effect
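Neuro2A cells (4,500/well, DMEM with 0.5% FBS) were treated with compound at a single 50 µM final concentration, stimulated with 6 nM IGF for 20 min at 37 °C, and lysed. Phospho-Akt Ser473 was read by HTRF as 665/615 ratio ×10^4.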
GRP78 ERSR act: inducers of ER stress response in human glioma cells | Potency, µM, inactives show at the top dose activation, most hits filed as activators | U87-MG GRP78 promoter luciferase reporter, 16 h | 0.02% of 420,000 active | AID 602332; note: potency is the fitted concentration of half-maximal effect; series mostly up to about 76 µM; % of control where 0% means no effect; nearly all actives have a fitted effect of over 35% in size
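Stably transfected U87-MG glioma cells carrying a GRP78-based luciferase sensor; 16 h compound incubation. Luminescence end-point read 10 min after Bright-Glo addition at room temperature.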
TSHR antag: human thyrotropin receptor antagonism; P16473; TSHR-expressing cells, TSH-stimulated cAMP HTRF, 2 h; stronger effect = lower value; activity change, negative = inhibition, % at 11.5 µM; 0.2% of 330,000 active; AID 504810;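 active = activity change below a set negative limit, meaning inhibition stronger than a set level, cut at about -70% in these data; inconclusive = activity change between two set negative limits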; note: % is set by controls: 0 for no effect and ±100 for the full control effect
Target sequence (P16473 whole entry, looked up): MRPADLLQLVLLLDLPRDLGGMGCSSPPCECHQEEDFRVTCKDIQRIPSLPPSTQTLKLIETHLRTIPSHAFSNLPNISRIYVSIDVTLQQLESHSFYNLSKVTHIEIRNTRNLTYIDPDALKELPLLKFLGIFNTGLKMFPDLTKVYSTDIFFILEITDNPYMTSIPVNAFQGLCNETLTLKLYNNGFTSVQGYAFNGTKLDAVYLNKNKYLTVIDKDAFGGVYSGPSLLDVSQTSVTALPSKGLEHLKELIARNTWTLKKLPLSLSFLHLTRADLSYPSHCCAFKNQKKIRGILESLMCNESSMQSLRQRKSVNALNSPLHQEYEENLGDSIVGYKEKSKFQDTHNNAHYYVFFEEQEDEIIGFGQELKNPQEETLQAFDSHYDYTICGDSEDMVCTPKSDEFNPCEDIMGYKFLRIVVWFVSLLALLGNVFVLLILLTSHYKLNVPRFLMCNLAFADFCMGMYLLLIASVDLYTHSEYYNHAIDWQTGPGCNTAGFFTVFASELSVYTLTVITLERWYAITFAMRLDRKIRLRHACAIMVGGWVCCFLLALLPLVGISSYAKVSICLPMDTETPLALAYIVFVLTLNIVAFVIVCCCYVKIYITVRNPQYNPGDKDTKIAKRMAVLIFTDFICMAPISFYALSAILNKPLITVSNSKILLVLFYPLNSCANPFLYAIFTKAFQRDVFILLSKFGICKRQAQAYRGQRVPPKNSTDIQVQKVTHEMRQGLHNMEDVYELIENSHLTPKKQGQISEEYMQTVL
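Competitive HTRF cAMP read-out (cryptate anti-cAMP antibody, cAMP-d2; 30 min, room temperature) in freshly harvested TSHR cells. Compounds added before TSH at EC80 (4nM final), followed by 2 hours' incubation at 37 deg C.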
TCR act: activates T cell receptor signaling; primary human leukocytes, anti-CD3, IL-2 HTRF, 48 h; Potency, µM (titrated, usually from 9.22 µM), for the others: at the highest dose activation of IL-2 secretion, usual class: activators; AID 504894; 330,000 tested, under 10 active; note: % of control where 0% means no effect
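Activity was scored as IL-2 release from primary human leukocytes given only a TCR signal (a-CD3 beads) plus compound for 48 hr. Detection used a two-antibody HTRF format read at 665nm.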
LDHA block: inhibitors of human lactate dehydrogenase A | purified LDHA, NADH/diaphorase-resazurin fluorescence; stronger effect = lower value | activity change, % (values are at about 110 or 230 µM) | 0.15% of 480,000 active; in the data active = activity change below about -30%; inconclusive = mostly about -25% to -30%;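 note: plate controls were DMSO wells for no effect and wells without enzyme for full effect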
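Human LDH5 at 2 nM final in Tris HCl pH 7.4 with 0.06 mM NADH and 0.2 mM pyruvate, reacted 5 minutes at room temperature. Remaining NADH coupled via diaphorase/resazurin; resorufin fluorescence read at 0 and 20 minutes, normalized to enzyme-free and DMSO wells.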
RGS4 inhibitor: blocks human RGS4-accelerated GTP hydrolysis. Transcreener GDP fluorescence polarization, RGS4-accelerated GTP hydrolysis. 0.039% of 390,000 active. P49798. Potency, µM (highest dose often 114 µM), inactives show top-dose activity change, negative = inhibition, usual class: inhibitors; note: potency is the fitted concentration of half-maximal effect; % is set by controls: 0 for no effect and ±100 for the full control effect; nearly all actives have a fitted effect of over 75% in size
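MLSMR compounds (23 nl, pin-transferred) preincubated 10 min at room temperature with a 500nM (2x) first reagent, then RGS4 at 900nM (2x) plus Transcreener GDP mix added; fluorescence polarization (620/688 nm) read before and after 90 min at 30 °C.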
An asterisk follows results filed as active; ! = not confirmed by another sample; [ ] = dose if it differs, or a comment. Unless noted, calls come from the whole dose curve; as a rule, active = well fitted curve in the direction sought with a large enough effect; inconclusive = small, poorly fitted or top-dose-only effect, or another doubt; inactive = no such curve, though single readings can be large; an effect the other way counts as inactive or inconclusive.

What do the screens show for `COC(=O)c1[nH]c(C)c(/C(O)=C2\C(=O)C(=O)N(CCN3CCOCC3)C2c2cccs2)c1C` (stereo not given)?
pAkt inh: -96%*; GRP78 ERSR act: -4%; TSHR antag: -6; TCR act: -3%; LDHA block: -6; RGS4 inhibitor: -24%

What do the screens show for `CCn1nc(C)cc1-c1nnc(Sc2ncc([N+](=O)[O-])s2)n1C`?
pAkt inh: inactive; GRP78 ERSR act: -14%; TSHR antag: -92*; TCR act: -4%; LDHA block: 3; RGS4 inhibitor: inconclusive

What do the screens show for `CCCCCC/C(C)=C1/SC(=S)NC1=O`?
pAkt inh: inactive; GRP78 ERSR act: 1%; TSHR antag: -85*; TCR act: -1%; LDHA block: -1; RGS4 inhibitor: -33%

What do the screens show for `COC(=O)C1OC2(OC1C(=O)OC)c1ccccc1-c1ccccc12` (stereo not given)?
pAkt inh: -120%*; GRP78 ERSR act: -4%; TSHR antag: -10; TCR act: 0%; LDHA block: -1; RGS4 inhibitor: 24%

How did COC(=O)c1cc(C(=O)OC)cc(N2C(=O)CN=C2Nc2nc(C)cc(C)n2)c1 do in these assays?
pAkt inh: -80%*; GRP78 ERSR act: 1%; TSHR antag: 8; TCR act: -2%; LDHA block: -2; RGS4 inhibitor: 21%

Results for CC1CCCC(N2CCN(S(=O)(=O)c3ccccc3)CC2)C1 (stereo not given) ?
pAkt inh: inactive; GRP78 ERSR act: -6%; TSHR antag: -108*; TCR act: 3%; LDHA block: -16; RGS4 inhibitor: 6%

How did O=C1CCCC2=C1C(c1ccc(F)cc1F)Nc1nonc1N2 (stereo not given) do in these assays?
LDHA block: -33*

How did O=C1CC(c2ccsc2)c2ncn(-c3ccccc3)c2N1 (stereo not given) do in these assays?
LDHA block: 67

Results for CCOc1ccc(S(=O)(=O)N(CC(=O)Nc2cccc(C)c2)c2ccccc2)cc1 ?
LDHA block: -34*

What do the screens show for `O=C(NCCN1CCOCC1)c1ccc(F)cc1`?
pAkt inh: -101%*; GRP78 ERSR act: -1%; TSHR antag: 3; TCR act: -2%; LDHA block: -15; RGS4 inhibitor: 14%

What do the screens show for `Cc1cc(Nc2cccc(Cl)c2)nc2ccc(NC(=O)CC3CCCCC3)cc12`?
LDHA block: 10

What do the screens show for `c1csc(CN2CCOCC2)c1`?
GRP78 ERSR act: -2%; TSHR antag: -1; TCR act: -2%; LDHA block: -31*; RGS4 inhibitor: 3%

Results for O=S1(=O)CCN(Cc2ccccc2)c2c(F)nc(N3CCOCC3)c(F)c21 ?
LDHA block: 82

Results for N#C/C(=C(/O)COC(=O)CSc1ccc(Cl)cc1)c1nc2ccccc2[nH]1 ?
pAkt inh: inactive; GRP78 ERSR act: 0%; TSHR antag: -10; TCR act: 5%[46.1 µM]; LDHA block: 3; RGS4 inhibitor: 21%

How did COC(=O)C1=C(C)OC(N)=C(C#N)C1c1ccc(-c2ccccc2)cc1 (stereo not given) do in these assays?
LDHA block: 8

How did CCOCCCNc1nc(-c2ccc(S(=O)(=O)N3CCCCCC3)cc2)cs1 do in these assays?
LDHA block: 13

Results for O=C(O)/C=C/c1ccc(S(=O)(=O)Nc2ccccc2C(=O)Nc2ccc(F)cc2)cc1 ?
pAkt inh: inactive; GRP78 ERSR act: -4%; TSHR antag: -100*; TCR act: -2%; LDHA block: -7; RGS4 inhibitor: 12%

Results for CCCCc1nc2sc3c(NCC(C)O)ncnc3c2c2c1CCC2 (stereo not given) ?
LDHA block: 4

What do the screens show for `Cc1cc(C)c2cc(C(=O)NCc3ccc4c(c3)OCO4)[nH]c2c1`?
LDHA block: -6

How did O=C(NCCc1ccccc1)c1cc2ccccc2oc1=O do in these assays?
pAkt inh: inactive; GRP78 ERSR act: 5%; TSHR antag: -118*; TCR act: 7%; LDHA block: -2; RGS4 inhibitor: 18%

What do the screens show for `O=C(COc1ccc(C(=S)N2CCOCC2)cc1)N1CCCC1`?
pAkt inh: -124%*; GRP78 ERSR act: 1%; TSHR antag: 19; TCR act: -2%; LDHA block: -8; RGS4 inhibitor: -1%

Results for O=C1ON=C(c2ccccc2)/C1=C/c1ccc(O)c(O)c1 ?
pAkt inh: inactive; GRP78 ERSR act: -1%; TSHR antag: -1; TCR act: 5%; LDHA block: 2; RGS4 inhibitor: inconclusive

Results for N#Cc1ccc(/C=N/Nc2cccc(Cl)c2)cc1 ?
LDHA block: 11

What do the screens show for `CCOc1ccc(N2CC(C(=O)NCCc3ccc(OC)c(OC)c3)CC2=O)cc1` (stereo not given)?
pAkt inh: -107%*; GRP78 ERSR act: -5%; TSHR antag: -1; TCR act: 10%; LDHA block: 1; RGS4 inhibitor: -27%

How did CCN1CCN(C(=S)Nc2cccc(C(F)(F)F)c2)CC1 do in these assays?
pAkt inh: inactive; GRP78 ERSR act: 3%; TSHR antag: 6; TCR act: 3%[46.1 µM]; LDHA block: -2; RGS4 inhibitor: -7%

What do the screens show for `CCOC(=O)c1nnn(-c2nonc2N)c1-c1ccc(OC)cc1`?
pAkt inh: -110%*; GRP78 ERSR act: -5%; TSHR antag: -5; TCR act: -9%; LDHA block: 0; RGS4 inhibitor: -11%

Results for CC(C)(C)OC(=O)N[C@H](Cc1ccccc1)C(=O)N1CCC[C@@H]1C(=O)O ?
pAkt inh: inactive; GRP78 ERSR act: -3%; TSHR antag: -3; TCR act: 0%; LDHA block: -8; RGS4 inhibitor: -5%

How did COc1ccc(CN(C)[C@H]2C[C@H]3c4[nH]c5ccccc5c4CCN3C[C@H]2[C@H](C)O)cc1 do in these assays?
pAkt inh: inactive; GRP78 ERSR act: 0%; LDHA block: -30*

Results for COc1ccc(N(C(=O)c2ccco2)S(=O)(=O)c2ccc(F)cc2)cc1 ?
pAkt inh: inactive; GRP78 ERSR act: -2%; TSHR antag: 7; TCR act: 4%[46.1 µM]; LDHA block: 0; RGS4 inhibitor: -11%

What do the screens show for `Oc1c(Cl)cc(Cl)cc1Sc1cc(Cl)cc(Cl)c1O`?
GRP78 ERSR act: -3%; TSHR antag: -92*
